Screening data: PubChem, National Center for Advancing Translational Sciences (NCATS)
AmpC no deterg: blocks E. coli AmpC beta-lactamase in detergent-free assay; P00811; 0.52% of 330,000 active; AID 485341; Potency, µM (series often up to 57.1 µM), inactives show at the highest dose activity change, negative = inhibition, actives largely listed as inhibitors; AmpC nitrocefin hydrolysis, absorbance 480 nm, 0.0001% Triton;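 note: plate controls were no compound for no effect and no enzyme for full effect; nearly all actives have a fitted effect of over 20% in size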
Target sequence (P00811 whole entry, looked up): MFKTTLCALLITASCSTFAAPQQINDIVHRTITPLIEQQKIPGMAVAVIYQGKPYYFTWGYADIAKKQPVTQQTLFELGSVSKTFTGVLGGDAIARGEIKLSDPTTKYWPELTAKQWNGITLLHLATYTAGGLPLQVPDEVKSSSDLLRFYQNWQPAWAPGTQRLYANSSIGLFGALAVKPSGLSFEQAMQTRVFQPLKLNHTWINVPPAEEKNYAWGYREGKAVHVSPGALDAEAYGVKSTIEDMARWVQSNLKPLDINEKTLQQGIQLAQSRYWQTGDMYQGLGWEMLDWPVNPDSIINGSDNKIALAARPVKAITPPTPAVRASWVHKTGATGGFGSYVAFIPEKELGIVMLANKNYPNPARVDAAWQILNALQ
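20 mM phosphate pH 7.0 + 0.01% (detergent screen) or 0.0001% Triton X-100; 5.3 nM AmpC reagent; cpd preinc 15 min RT; nitrocefin (800 uM stock) to start; A480 q20 s × 4 min; Activity was normalised to no-enzyme and no-compound control wells.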
RE007 growth inh: less growth of the S. pombe RE007 Vpr strain. S. pombe RE007 Vpr strain, BacTiter-Glo ATP luminescence, 24 h. Potency, µM (titrated, usually from 92.2 µM), inactives show at the top dose activity change, negative = less growth, most hits filed as inhibitors. 0.21% of 360,000 active; active = well fitted falling curve with a large enough effect; inconclusive = small, poorly fitted or top-dose-only effect; inactive = no such curve, though single readings can be large or run the other way; note: nearly all actives have a fitted effect of over 50% in size
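Fission yeast RE007 carrying one integrated HIV-1 vpr copy, seeded at OD 0.01 in PMG+AL medium with 23 nL pinned compound. Grown 24 h at 30 degrees; viability read by BacTiter-Glo luminescence after 5 min.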
AMA1 RON2 block: inhibitors of Plasmodium falciparum AMA1-RON2 interaction. Potency, µM (highest dose often 58.2 µM), for inactives: at the top dose activity change, negative = inhibition, hits mostly inhibitors. 0.2% of 360,000 active. AlphaScreen AMA1-biotinylated RON2 peptide binding. AID 720542;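 note: 0% = vehicle wells and -100% = peptide control; nearly all actives have a fitted effect of over 45% in size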
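AMA1 (3D7) with his tag at 25 nM final met compounds first, then biotinylated RON2 peptide at 25 nM; detection used donor plus acceptor beads, 10 µg/mL apiece, read by AlphaScreen after 30 min at room temperature.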
AmpC inh detg: blocks E. coli AmpC beta-lactamase in detergent assay; P00811; AmpC hydrolysis of nitrocefin, absorbance 480 nm, 0.01% Triton; Potency, µM (doses to about 114 µM), inactives show at the top dose activity change, negative = inhibition, most hits filed as inhibitors; 0.041% of 370,000 active; AID 485294;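 note: 0% = no-compound wells and -100% = no-enzyme wells; nearly all actives have a fitted effect of over 25% in size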
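20 mM phosphate pH 7.0 + 0.01% (detergent screen) or 0.0001% Triton X-100; 5.3 nM AmpC reagent; cpd preinc 15 min RT; nitrocefin (800 uM stock) to start; A480 q20 s × 4 min; Activity was normalised to no-enzyme and no-compound control wells.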
* = called active by the depositor; ? = inconclusive; nt = no result shown; [ ] = dose if it differs, or a comment. The list is not random: actives were taken first. Their share in the collection is about 0.79%. Unless noted, calls come from the whole dose curve; as a rule, active = well fitted curve in the direction sought with a large enough effect; inconclusive = small, poorly fitted or top-dose-only effect, or another doubt; inactive = no such curve, though single readings can be large; an effect the other way counts as inactive or inconclusive. Unless noted, % is set by controls: 0 for no effect and ±100 for the full control effect; potency is the fitted concentration of half-maximal effect.

SMILES	AmpC no deterg	RE007 growth inh	AMA1 RON2 block	AmpC inh detg
COc1ccc(Cl)cc1NC(=O)COC(=O)c1cc(NS(=O)(=O)c2cccs2)ccc1O	20µM*	-5.5%	10.3%	-11.8%
CSc1ccc(N=Nc2c(C)[nH]n(C)c2=O)cc1	49.5%	2.4%	14.1µM*	-12.3%
COc1ccc(CCNCCN2CCOCC2)cc1	-17.0%	7.0%	14.1µM*	-3.0%
O=C(CSc1nc(-c2ccccc2)[nH]c1-c1ccccc1)Nc1ccc2c(c1)OCCO2	nt	nt	nt	-6.1%
O=C(COC(=O)c1ccc(NS(=O)(=O)c2cccs2)cc1O)Nc1nc2ccccc2s1	1.58µM*	2.2%	-7.4%	1.1%
O=C1C(NS(=O)(=O)c2cccs2)=C(N2CCN(Cc3ccccc3)CC2)C(=O)c2ccccc21	-25.5%	-12.7%	28.2µM*	-4.0%
CN(C)c1ccc(C=c2c3ccccc3n3c2cc(-c2ccc(Cl)cc2)[n+]3C)cc1	nt	?	17.8µM*	nt
CCC1=NN2C(=N)/C(=C\c3cccn3-c3ccc(C)c(C)c3)C(=O)N=C2S1	-50.6%	-6.8%	-12.4%	?
Cc1[nH]n(-c2ccccc2)c(=O)c1N=Nc1ccc(F)cc1	-6.0%	5.2%	-2.3%	2.0%
O=C(CSc1nccn1Cc1ccc(Cl)cc1)Nc1ccc2c(c1)OCO2	nt	nt	nt	-5.9%
CCN1CCN(CCCNC(=O)c2ccc3c(c2)NC(=O)c2ccccc2S3)CC1	3.98µM*	-0.7%	8.3%	1.2%
O=C(Nc1ccc2nc(-c3ccco3)c(-c3ccco3)nc2c1)N1CCCCCC1	-35.6%	-1.4%	11.9µM*	2.7%
CCC1=NN2C(=N)/C(=C\c3cccn3-c3ccc(Cl)cc3)C(=O)N=C2S1	0.891µM*	-3.4%	11.6%	?
Oc1ccc(/C=N/N=C(c2ccccc2)c2ccccc2)c(O)c1O	-43.2%	?	6.6%	0.2%
O=C(NCC1CCCO1)C1CCN(S(=O)(=O)c2cccc3cccnc23)CC1 (configuration not stated)	3.16µM*	8.0%	11.5%	-1.3%
O=C(CCN1C(=O)/C(=C/c2ccccc2Cl)SC1=S)NC1C=CS(=O)(=O)C1 (configuration not stated)	28.2µM*	-3.6%	2.6%	-4.0%
COC(=O)[C@H](C)NC(=O)Nc1ccc(S(N)(=O)=O)cc1	-6.2%	0.0%	-5.0%	?
CCC1=NN2C(=N)/C(=C/c3ccc(OS(=O)(=O)c4ccccc4)cc3)C(=O)N=C2S1	28.2µM*	-2.6%	123.0%	-8.8%
Cc1cccc(NC(=O)/C(C#N)=C/c2cn(CC(=O)NCc3ccco3)c3ccccc23)c1C	14.1µM*	2.4%	0.0%	-11.8%
CCCCCCCCSC1=CC(=O)C(OC)=C(OC)C1=O	nt	-7.8%	7.94µM*	nt
CC1=C/C(=N\OS(=O)(=O)c2ccccc2)C(C)=CC1=O	-10.7%	35.5µM*	?	-10.2%
O=C(CSc1nnc(Nc2ccccc2F)s1)c1cc2ccccc2o1	35.5µM*	-4.1%	13.3%	-5.8%
CCOC(=O)c1sc(N2C(=O)c3oc4ccc(F)cc4c(=O)c3C2c2ccc(O)cc2)nc1C (configuration not stated)	nt	nt	nt	19.7%
Cc1cccc(NC(=O)C2CCC(CNS(=O)(=O)c3ccc(Br)s3)CC2)c1 (configuration not stated)	nt	nt	nt	8.1%
CCOC(=O)C1CCCN(C2CC(=O)N(c3ccc(C)c(C)c3)C2=O)C1 (configuration not stated)	31.8%	28.2µM*	-1.9%	4.4%
SMILES	AmpC no deterg	RE007 growth inh	AMA1 RON2 block	AmpC inh detg
CCN(CC)S(=O)(=O)c1ccc2c(c1)nc(CN(C)C(=O)Nc1ccc(C)c(F)c1)n2C	nt	nt	nt	11.6%
COc1ccc(N2C(=O)CC(N3CCC(c4nc5ccccc5[nH]4)CC3)C2=O)cc1 (configuration not stated)	12.9%	39.8µM*	1.8%	2.8%
Cc1cccc(NC(=O)C(NS(=O)(=O)c2ccc3c(c2)CCC(=O)N3)c2ccccc2)n1 (configuration not stated)	25.1µM*	-1.1%	13.9%	-6.4%
Cc1cccc(CS(=O)(=O)Cc2ccc(C(=O)NC(C)c3ccccc3)o2)c1 (configuration not stated)	1.7%	7.1%	13.1%	-4.2%
N#C/C(=C\c1cn(Cc2ccccc2)c2ccccc12)C(=O)NCc1ccco1	-35.7%	1.0%	-5.0%	-3.9%
O=C1C(NS(=O)(=O)c2cccs2)=C(N2CCN(c3cccc(C(F)(F)F)c3)CC2)C(=O)c2ccccc21	-58.3%	-20.1%	10µM*	-10.7%
Cc1ccc(C(=O)O/N=C(\N)c2ccccn2)c(Cl)c1	-4.1%	12.6µM*	48.3%	-12.1%
Cc1ccc(N(C)C(=O)N2CCN(c3ccccn3)CC2)cc1	10µM*	-5.8%	-2.3%	?
O=C(O)c1ccccc1Nc1cc(Cl)c2nonc2c1[N+](=O)[O-]	-10.0%	-0.3%	8.8%	-2.5%
CCN(CC)S(=O)(=O)c1ccc(N2CCCCC2)c(NC(=O)/C(C#N)=C/c2ccc(OC)cc2)c1	3.98µM*	-7.1%	1.2%[11.6 µM]	-1.7%
CC(=O)c1c(C)[nH]c(C(=O)OC(C)C(=O)Nc2cc(S(=O)(=O)N3CCCCC3)ccc2Cl)c1C (configuration not stated)	7.94µM*	4.6%	4.2%	-10.4%
CCc1ccc2occ(CC(=O)Nc3sc4c(c3C(=O)OC)CCC4)c2c1	nt	nt	nt	14.4%
COc1ccc2ccccc2c1/C=N\NC(=O)c1ccc(C)s1	11.2µM*	8.7%	24.0%	-0.9%
O=C(NCc1cccnc1)Nc1cccc(C(F)(F)F)c1	-15.1%	8.6%	0.0%	?
Cc1ccc(C)c(NC(=O)CN(C)S(=O)(=O)c2cccc3nsnc23)c1	nt	nt	nt	5.5%
Oc1ccc(-c2csc(Nc3ccccn3)n2)cc1O	1.58µM*	8.6%	2.3%	-7.9%
COc1ccccc1NC(=S)N(CCc1c(C)[nH]c2ccccc12)Cc1cccs1	39.8µM*	-8.1%	-4.9%	?
CN(C)CCCN1c2ccccc2Sc2ccc(C(F)(F)F)cc21	78.4%	-1.8%	-22.0%	-13.1%
CCOc1ccccc1NC(=O)C1CCCN(S(=O)(=O)c2cccc3cccnc23)C1 (configuration not stated)	5.62µM*	-6.6%	0.5%	-3.8%
CC1(C)CC(=O)C2=C(C1)OC(N)=C(C#N)C2Cc1ccccc1 (configuration not stated)	0.316µM*	-1.7%	2.3%	-3.2%
CCCCOc1ccc(Nc2cc(Cl)ccc2C(=O)O)cn1	-9.9%	28.2µM*	-16.5%	4.1%
COc1ccc(Nc2nnc(SCC(=O)c3cc4ccccc4o3)s2)cc1	-49.6%	18.8%	59.0%	-7.4%
Cc1ccc(NC(=S)NC(=O)C2CCC2)cc1C	-26.8%	-28.3%	19.2%	?
CCOC(=O)N1CCC(NC(=O)Cn2ncc3ccccc32)CC1	-2.4%	-9.4%	-3.4%	-5.0%
O=c1oc2ccc3ccccc3c2cc1-c1nnc(Nc2ccc(F)cc2)s1	nt	nt	nt	0.7%
CCCCN=C1NN=C(c2cccc([N+](=O)[O-])c2)CS1	-31.8%[11.4 µM]	-1.5%	35.4%	-12.0%
